Data: the supplement of paper PMC3334620
Over roughly 33,000 sequences, “E-score (-0.5 to 0.5)” has its median near -0.041; the highest 2% begin near 0.37. The full list was thinned out, with the highest values kept by preference.

Target: T1, Ecm22 (UniProt Q05958)
T1 sequence: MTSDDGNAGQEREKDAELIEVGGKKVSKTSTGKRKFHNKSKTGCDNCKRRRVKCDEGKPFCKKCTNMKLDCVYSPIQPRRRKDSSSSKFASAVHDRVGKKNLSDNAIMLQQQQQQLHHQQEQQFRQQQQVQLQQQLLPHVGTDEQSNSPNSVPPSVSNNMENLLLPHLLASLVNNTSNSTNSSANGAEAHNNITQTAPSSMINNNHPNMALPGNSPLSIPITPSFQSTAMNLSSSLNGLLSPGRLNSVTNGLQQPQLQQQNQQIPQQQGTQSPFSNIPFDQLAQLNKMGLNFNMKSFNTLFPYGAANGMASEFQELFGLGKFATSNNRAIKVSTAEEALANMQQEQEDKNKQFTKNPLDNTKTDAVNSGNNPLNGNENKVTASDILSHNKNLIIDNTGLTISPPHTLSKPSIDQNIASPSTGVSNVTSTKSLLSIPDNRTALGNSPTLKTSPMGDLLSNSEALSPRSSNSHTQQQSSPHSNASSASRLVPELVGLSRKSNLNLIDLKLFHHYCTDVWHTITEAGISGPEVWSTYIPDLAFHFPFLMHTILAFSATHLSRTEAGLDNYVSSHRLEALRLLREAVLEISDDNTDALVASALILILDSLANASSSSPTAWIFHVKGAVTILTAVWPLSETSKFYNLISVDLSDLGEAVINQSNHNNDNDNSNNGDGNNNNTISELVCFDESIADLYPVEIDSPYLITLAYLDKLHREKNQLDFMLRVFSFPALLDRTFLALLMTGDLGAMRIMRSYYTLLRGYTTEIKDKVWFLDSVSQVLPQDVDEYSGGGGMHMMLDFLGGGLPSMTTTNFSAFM
Experiment: PBM E-score (8-mer binding enrichment) (E-score (-0.5 to 0.5)); higher = stronger / more preferred TF binding
Conditions: protein concentration: 200 nM; construct: GST-full length
Experimental: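 Universal 'all 10-mer' protein binding microarrays (Agilent AMADID 015681) probed with GST-tagged S. cerevisiae TFs (full-length or DBD) made by in vitro transcription/translation (PURExpress), about 100-200 nM. Bound TF was detected with fluorescent anti-GST. Each ungapped 8-mer (which stands for itself and its reverse complement) is scored by the PBM enrichment score (E-score), a modified Wilcoxon-Mann-Whitney statistic from -0.5 to +0.5, computed with the Universal PBM Analysis Suite. Scale: above 0.35 generally sequence-specific binding.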

First: GGGAACAA
Second: GGGAACGA
The “PBM E-score” value of the first is lower: 0.143 for the first, 0.492 for the second.

Compared with GGGAACCA, AGCCATTA is higher in “PBM E-score” value: -0.215 for the first, 0.18 for the second.

First: AGAGGCTA
Second: TAATACGA
The “PBM E-score” value of the first is lower: -0.209 for the first, 0.437 for the second.

First: AAATACGA
Second: GAATACTA
The “PBM E-score” value of the first is higher: 0.451 for the first, 0.141 for the second.

Compared with AAATACGC, CAATACGG is lower in “PBM E-score” value: 0.194 for the first, 0.0307 for the second.

Going from TAATACCA to CAATACGA, the “PBM E-score” value rises from 0.0168 to 0.403.

Compared with AAATACGT, CAATACGC is lower in “PBM E-score” value: 0.0932 for the first, -0.0345 for the second.

Going from GAATACGC to TAATACTA, the “PBM E-score” value falls from 0.152 to 0.114.

Going from GAATACGA to ATCGCCGA, the “PBM E-score” value falls from 0.432 to 0.00202.

First: GGTTGTCA
Second: ACCGCAGC
The “PBM E-score” value of the first is lower: -0.195 for the first, -0.0492 for the second.

Going from ATCTTTTA to GCCCGCAC, the “PBM E-score” value falls from 0.0457 to -0.0245.

Going from CACCCCAG to ACAATAAT, the “PBM E-score” value rises from -0.0849 to -0.0625.

Going from CGCGGATA to CACCACAG, the “PBM E-score” value falls from 0.188 to -0.132.

Going from CTACCCAG to ACCCCAGT, the “PBM E-score” value falls from -0.0541 to -0.0793.

Going from CCTAGAAG to CGTGGCGC, the “PBM E-score” value rises from -0.187 to 0.0496.

First: ACGAAATA
Second: ACGAAATC
The “PBM E-score” value of the first is higher: 0.381 for the first, 0.285 for the second.

First: CCGAAACG
Second: ACGAAACG
The “PBM E-score” value of the first is lower: 0.288 for the first, 0.411 for the second.

First: ACGAAACT
Second: ACGAAACA
The “PBM E-score” value of the first is higher: 0.369 for the first, 0.335 for the second.

ACGAAACC and ACGAAAGG are the same in “PBM E-score” value: 0.33 for the first, 0.33 for the second.

First: GCGAAATA
Second: CGAAGGAG
The “PBM E-score” value of the first is lower: 0.0791 for the first, 0.129 for the second.

Compared with GACTGAAC, AATTCAGT is lower in “PBM E-score” value: 0.0447 for the first, -0.189 for the second.

First: AAACCTTA
Second: CTAAGGGA
The “PBM E-score” value of the first is higher: 0.0879 for the first, 0.0248 for the second.

Going from ATCCCACA to GATCGTAA, the “PBM E-score” value rises from -0.176 to 0.387.

Compared with AATCGTCT, AATCGTAT is higher in “PBM E-score” value: 0.0505 for the first, 0.427 for the second.

Compared with AATCGTAA, GATCGTAC is higher in “PBM E-score” value: 0.333 for the first, 0.454 for the second.

Compared with GATCGTGC, CATCGTCA is lower in “PBM E-score” value: 0.0469 for the first, -0.0402 for the second.

First: CATCGTAA
Second: GATCGTTA
The “PBM E-score” value of the first is higher: 0.381 for the first, 0.211 for the second.

Going from AATCGTAG to GATCGTCC, the “PBM E-score” value falls from 0.211 to -0.0538.

Compared with CATCGTGA, CCCGCAAA is higher in “PBM E-score” value: 0.108 for the first, 0.148 for the second.

First: CTGACCCA
Second: ACTGCTAC
The “PBM E-score” value of the first is lower: -0.312 for the first, 0.00971 for the second.

Going from CATGCTCA to CCACGGAG, the “PBM E-score” value rises from -0.229 to -0.163.

Compared with ACACAGTA, AATCGTAC is higher in “PBM E-score” value: -0.0309 for the first, 0.458 for the second.

Compared with CATCGTAG, CATCGTCC is lower in “PBM E-score” value: 0.261 for the first, 0.0413 for the second.

Going from AATCGTCC to CATCGTAC, the “PBM E-score” value rises from 0.0602 to 0.458.

Compared with AATCGTGC, GTTAAGCA is lower in “PBM E-score” value: 0.221 for the first, -0.0308 for the second.

Going from CATCAGAG to ACACCCCT, the “PBM E-score” value falls from -0.126 to -0.271.

Going from TGTTCTAA to AGTGCGTA, the “PBM E-score” value rises from -0.023 to 0.14.

Going from CGAGTATC to CCGCTATC, the “PBM E-score” value falls from 0.246 to 0.0478.

First: CATACGGA
Second: GATACGGA
The “PBM E-score” value of the first is higher: 0.362 for the first, 0.285 for the second.

Compared with TATACGCA, TATACGGA is higher in “PBM E-score” value: 0.415 for the first, 0.439 for the second.

Compared with GATACGCA, CATACGCA is lower in “PBM E-score” value: 0.231 for the first, 0.216 for the second.

Compared with CGGATCGA, ATCTTTTC is lower in “PBM E-score” value: 0.219 for the first, -0.0858 for the second.

Compared with ACGTTATG, ACGAGTAA is higher in “PBM E-score” value: 0.163 for the first, 0.396 for the second.

Compared with ACGAGTAT, ACGAGTAG is lower in “PBM E-score” value: 0.382 for the first, 0.38 for the second.

Going from ACGAGTAC to AAGAGTAG, the “PBM E-score” value falls from 0.421 to -0.211.

Compared with CCGAGTAA, CCGAGTAC is lower in “PBM E-score” value: 0.256 for the first, 0.24 for the second.

Going from GCGAGTAC to GCGAGTAA, the “PBM E-score” value falls from 0.324 to 0.114.

Going from AAGAGTAT to AGGAGTAT, the “PBM E-score” value rises from -0.113 to -0.109.

First: CCGAGTAG
Second: AGGCCCAT
The “PBM E-score” value of the first is higher: 0.0401 for the first, -0.148 for the second.

Compared with GACCGCGC, CCCGACCC is higher in “PBM E-score” value: 0.0551 for the first, 0.092 for the second.

Compared with AAGCGCGT, CCCCTCGG is higher in “PBM E-score” value: 0.0575 for the first, 0.266 for the second.

Compared with CCGAGCCC, CCCCTCTA is lower in “PBM E-score” value: 0.0573 for the first, -0.112 for the second.

Compared with AAGTTTGT, AACTGTTC is lower in “PBM E-score” value: -0.176 for the first, -0.177 for the second.

Going from ACGCAGGA to AGCTGCCA, the “PBM E-score” value falls from 0.108 to -0.171.

First: ACGCCACC
Second: CCGGTGGC
The “PBM E-score” value of the first is higher: -0.0558 for the first, -0.135 for the second.

Going from ACGAGTCG to ACGAGTCT, the “PBM E-score” value falls from 0.384 to 0.324.

Going from ACGAGTCA to AATCCATT, the “PBM E-score” value falls from 0.219 to 0.0189.

Going from CACTCGTC to AACTCGTA, the “PBM E-score” value rises from 0.0448 to 0.47.

Compared with CACTCGTA, GACTCGTA is lower in “PBM E-score” value: 0.458 for the first, 0.455 for the second.

Going from AACTCGTC to GACTCGCA, the “PBM E-score” value rises from 0.102 to 0.151.

Going from CACTCGAA to GACTCGAA, the “PBM E-score” value falls from 0.0641 to -0.121.

Compared with AACTCGTG, GCTACCTA is lower in “PBM E-score” value: 0.228 for the first, -0.156 for the second.

First: ACCTTTCA
Second: ACAAGCCG
The “PBM E-score” value of the first is lower: -0.0376 for the first, -0.0164 for the second.

Going from AGGATTAC to CCGGTAAG, the “PBM E-score” value rises from -0.0965 to 0.0008.

First: ATAATTAT
Second: ACAGTAAT
The “PBM E-score” value of the first is higher: 0.311 for the first, -0.0196 for the second.

First: CAGAATCG
Second: ACCTCACA
The “PBM E-score” value of the first is higher: 0.17 for the first, -0.106 for the second.

First: AAAGTGTT
Second: GCTTGAGA
The “PBM E-score” value of the first is higher: -0.0118 for the first, -0.0858 for the second.

Compared with ACGAGGGG, ACGAGGGC is higher in “PBM E-score” value: 0.365 for the first, 0.374 for the second.

Compared with AAGAGGGC, CCGAGGGA is higher in “PBM E-score” value: -0.297 for the first, -0.0341 for the second.

First: CCGAGGGC
Second: ACGAGGGA
The “PBM E-score” value of the first is lower: 0.203 for the first, 0.41 for the second.

Compared with TAGTGGCA, CCCTTCCC is lower in “PBM E-score” value: -0.179 for the first, -0.234 for the second.

First: ACTCCAAC
Second: CTACTTCC
The “PBM E-score” value of the first is lower: -0.175 for the first, 0.0408 for the second.

Going from ATCATCAT to GTATCGAC, the “PBM E-score” value rises from 0.0455 to 0.165.

Going from CTCGTAAC to ATCGTAAC, the “PBM E-score” value falls from 0.428 to 0.368.

Going from GTCGTAAC to CGCGTAAG, the “PBM E-score” value falls from 0.397 to 0.165.

First: GACGTAAC
Second: CTCGTAAG
The “PBM E-score” value of the first is lower: -0.079 for the first, 0.44 for the second.

First: CACGTAAC
Second: GGCGTAAC
The “PBM E-score” value of the first is lower: -0.149 for the first, -0.0339 for the second.

First: CACGTAAG
Second: TCGCACCA
The “PBM E-score” value of the first is lower: 0.0432 for the first, 0.324 for the second.

Compared with CTAAGAAG, ACTGTGAG is lower in “PBM E-score” value: -0.0845 for the first, -0.105 for the second.

Compared with GCGAGCAA, CCCATTAG is lower in “PBM E-score” value: 0.198 for the first, -0.248 for the second.

Going from AGCAACAT to ACGTCTTC, the “PBM E-score” value falls from -0.112 to -0.126.

Going from ACAACTGT to CCTGTACG, the “PBM E-score” value rises from -0.148 to 0.4.

Compared with CCTGTACC, ACTGTACC is lower in “PBM E-score” value: -0.0544 for the first, -0.0754 for the second.

Going from ATTGTACA to ACTGTACT, the “PBM E-score” value falls from -0.0596 to -0.12.

First: ACTGTACG
Second: AGTGTACC
The “PBM E-score” value of the first is higher: 0.42 for the first, -0.059 for the second.

Going from ATTGTACC to AGTGTACA, the “PBM E-score” value falls from 0.00485 to -0.0734.

Going from CCTGTACA to ATTGTACG, the “PBM E-score” value rises from -0.174 to 0.431.

With AGTGTACG the “PBM E-score” value was 0.389.
